The list is not random: actives were taken first. Their share in the collection is about 9%.
HPGD block: HPGD (human) dehydrogenase inhibition; purified HPGD, NADH fluorescence kinetic, PGE2 substrate; Potency, µM, hits mostly inhibitors; AID 894; 150,000 compounds, 4.3% hits
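NADH formation kinetics: reaction with 30 uM PGE2 and 1 mM NAD+ (final), 20 nM enzyme, Tris-HCl pH 8 with Tween 20, after 15 min compound preincubation at room temperature. Fluorescence change, last versus first of five reads.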
ALDH1A1 block: blocks purified human ALDH1A1 activity. Purified ALDH1A1, NADH fluorescence, propionaldehyde substrate. Potency, µM (titrated, usually from 75.3 µM), most hits filed as inhibitors. 220,000 compounds, 7.3% hits. P00352
Target sequence (P00352 whole entry, looked up): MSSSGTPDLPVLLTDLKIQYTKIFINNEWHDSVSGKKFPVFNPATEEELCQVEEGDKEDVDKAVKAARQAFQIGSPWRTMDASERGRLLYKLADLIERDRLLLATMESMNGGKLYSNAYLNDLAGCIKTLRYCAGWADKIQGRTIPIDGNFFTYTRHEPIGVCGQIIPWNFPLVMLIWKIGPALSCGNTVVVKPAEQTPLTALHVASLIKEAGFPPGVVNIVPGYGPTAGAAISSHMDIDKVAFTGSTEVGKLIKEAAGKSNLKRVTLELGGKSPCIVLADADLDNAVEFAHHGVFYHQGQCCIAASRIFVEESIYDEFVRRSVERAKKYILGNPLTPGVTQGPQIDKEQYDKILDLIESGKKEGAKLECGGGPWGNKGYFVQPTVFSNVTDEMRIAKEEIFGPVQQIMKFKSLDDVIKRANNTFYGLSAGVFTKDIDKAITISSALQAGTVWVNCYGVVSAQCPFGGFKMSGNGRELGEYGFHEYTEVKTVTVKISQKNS
IMPase cell inh: cell-permeable inhibitors of inositol monophosphatase (IMPase); CHO-M1 cells, IP1 accumulation, HTRF TR-FRET ratio; AID 901; P97697; inhibition (IP1 accumulation), % at 46.1 µM; 120,000 tested, under 10 active; active means well fitted curve in the direction sought with a large enough effect in the signal ratio, not every such curve was filed as active; inconclusive means small, poorly fitted or top-dose-only effect, or a change in a side signal; inactive means no such curve, though single readings can be large or run the other way; the % refers to the signal ratio;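 further: cells stimulated with carbachol in lithium chloride buffer; higher means more IMPase inhibition seen as more IP1 and lower FRET ratio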
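Seeded CHO-M1 cells were dosed with compound at up to 46 uM, stimulated with carbachol for 30 min, then lysed in IP-One detection reagents. Higher IP1 lowers the TR-FRET signal.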
A number is an active result; n = inactive; u = inconclusive; x = not tested or not shown; [ ] = dose if it differs, or a comment. Unless noted, the call rests on the fitted dose curve; in most records, active means well fitted inhibition curve with a large enough effect (not every such curve was filed as active); inconclusive means small, poorly fitted or top-dose-only effect, or another doubt; inactive means no such curve, though single readings can be large or run the other way.

SMILES | HPGD block | ALDH1A1 block | IMPase cell inh
CCc1nc2nc(C)c(NS(=O)(=O)c3ccc(C(C)(C)C)cc3)c(=O)n2[nH]1 | x | x | n
Cc1cc(C(=O)N2CCC(C(=O)O)CC2)c(C)o1 | x | n | x
Cc1ccc(S(=O)(=O)n2nc(-c3ccco3)nc2SCc2ccccc2)cc1 | 25.1µM | 22.4µM | n
Cc1ccc(NC(=O)N2CCc3ccccc3C2)cc1 | n | u | n
COc1ccc(-n2nnnc2SCC(=O)N2CCOCC2)cc1 | n | n | n
COc1cccc(-c2csc(N3CCN(C(=O)Nc4ccc(F)cc4)CC3)n2)c1 | n | u | n
C=CCn1c(CSc2nc3ccccc3s2)nnc1SCC(=O)NCCN1CCOCC1 | x | n | n
COc1cc(-c2csc(C)n2)ccc1O | n | n | n
O=C(NCc1ccco1)C1CCN(C(=O)c2cc3sccc3n2Cc2ccc(Cl)cc2)CC1 | n | 13µM | n
O=C(O)CSCC(=O)Nc1ccc(Cl)cc1C(F)(F)F | x | n | x
O=C(COc1ccc2c(C(F)(F)F)cc(=O)oc2c1)Nc1ccc(N2CCOCC2)cc1 | n | n | n
Cc1ccc(-c2cc(-c3cccc(F)c3)n[nH]2)c(O)c1 | n | n | n
NC(=O)c1ccc(Oc2ccc(C(N)=O)cc2)cc1 | x | n | x
O=C(O)/C=C1\CCCc2ccccc2[C@H]1O | n | n | n
COc1ccc(OC)c(C2CC(=O)N3CN(c4cccc(Cl)c4)CSC3=C2C#N)c1 (stereo not given) | n | 35µM | n
O=C(c1cccc(F)c1)N1CCC[C@@]2(CCN(c3ccncc3)C2)C1 | n | n | x
Cc1ccc(/C=N\NC(=O)C2COc3cc4ccccc4cc3O2)o1 (stereo not given) | 14µM | u | n
C#CCCCO/N=C1/C[C@@H](O)[C@@H](O)[C@@H]2[C@@H]3C(=O)N(CC)C(=O)[C@H]3CC[C@H]12 | x | n[13.5 µM] | x
N#CC1=C(SCC(=O)c2ccccc2)NC2=C(C(=O)CCC2)C1c1ccco1 (stereo not given) | u | 8.9µM | n
O=C(Cc1csc(N2CCOCC2)n1)N/N=C/c1ccc(F)cc1 | n | n | n
CC(=O)c1cccc(NC(=O)CCS(=O)(=O)c2cccc3nsnc23)c1 | 28.2µM | 22.4µM | n
CCOC(=O)Cc1ccc(NS(=O)(=O)c2ccc(SC)cc2)cc1 | n | 8.91µM | n
Cc1ccc(C)c(NCC(O)c2ccccc2)c1 (stereo not given) | x | n | x
Cn1c(=O)c(NCCc2ccccc2)c2c3c(cccc31)C(=O)c1ccccc1-2 | n | n | n
Cc1cc(NS(=O)(=O)c2ccc(NC(=O)CCCOc3ccc(Cl)cc3)cc2)no1 | u | n | n
SMILES | HPGD block | ALDH1A1 block | IMPase cell inh
N#Cc1ccc(C2=NC(C(F)(F)F)(C(F)(F)F)c3c(n(Cc4ccco4)c(=O)[nH]c3=O)N2)cc1 | n | n | n
COc1ccc(Cl)cc1S(=O)(=O)N1CCN=C1C | n | n | n
COc1cc(/C=C(/C#N)c2ccccc2)ccc1Oc1ccc([N+](=O)[O-])cn1 | n | n | n[1.84 µM]
CCOC(=O)c1c(NC(=O)C(C)N2CCN(C(=O)c3ccco3)CC2)sc2c1CCCC2 (stereo not given) | u | 22.4µM | n
CCCc1c(O)nc(SC2CC(=O)N(c3cc(OC)ccc3OC)C2=O)[nH]c1=O (stereo not given) | n | n | n
CC(NCC(O)COCCC12CC3CC(CC(C3)C1)C2)c1ccccc1 (stereo not given) | x | n | x
COc1ccc(CNC(=O)CCCc2ccccc2)cc1 | n | 1.1µM | x
CCOC(=O)C1=C(N)OC2=C(C(=O)CC(C)(C)C2)C1c1cc(CSc2nnnn2C)cs1 (stereo not given) | x | 1µM | x
CCOC(=O)c1c(C)c(C(=O)NCCCOC(C)C)c(C)n1C | n | n | n
COc1ccc(C)cc1-n1c(SCC(=O)Nc2cc(C)on2)nc2sc(C)c(C)c2c1=O | n | n | n
C/C(=N\Nc1nc(-c2cc(C)ccc2C)cs1)c1cc2c(ccc3ccccc32)oc1=O | n | n | x
CCCC(CCC)C(=O)Nc1cccc(C(=O)O)c1 | n | n | n
CSc1nc(-c2ccco2)nn1S(=O)(=O)c1ccccc1 | 14.1µM | 14.1µM | n
O=C(Nc1nc(-c2cccc([N+](=O)[O-])c2)cs1)c1cccc([N+](=O)[O-])c1C(=O)O | x | n | x
NC(=O)Cc1nc2scc(-c3ccccc3)c2c(=O)[nH]1 | x | 12.6µM | x
CCNC(=O)COC(=O)C1CCC(=O)N(c2ccc(OC)cc2)C1c1ccc(OC)cc1 (stereo not given) | n | 8.91µM | n
Clc1ccccc1-c1nc(-n2ccnc2)c2ccccc2n1 | x | n | x
COc1cccc(NC(=O)CC2Nc3cc(C)c(C)cc3NC2=O)c1 (stereo not given) | x | x | n

Screening data as filed in PubChem.
